Screening results: PubChem, Buhrlage Lab, Dana-Farber Cancer Institute and Novartis Institutes for BioMedical Research (Cambridge, Mass)
Most compounds without a hit are left out; they make up all but 9.2% or so of the library.
UCHL1 inh: human UCHL1 deubiquitinase inhibition. inhibition, % at 20 µM. purified UCHL1, Ub-rhodamine cleavage fluorescence. P09936. 47,000 tested, 0.2% active
OTUD3 block: blocks human OTUD3 ubiquitin-rhodamine cleavage; purified OTUD3, Ub-rhodamine fluorescence, 2 h; inhibition, % at 25 µM; 47,000 tested, 0.7% active
USP8 inh: inhibitors of human USP8 deubiquitinase; P40818; inhibition, % at 20 µM; 47,000 tested, 4.2% active; purified USP8, Ub-rhodamine cleavage fluorescence, 30 min
USP17 block: human USP17-like deubiquitinase inhibition. A8MUK1. purified USP17, Ub-rhodamine cleavage fluorescence, 3 h. inhibition, % at 50 µM. 47,000 tested, 6.5% active. AID 1645855
USP10 inh: inhibitors of human USP10 deubiquitinase; inhibition, % at 20 µM; Q14694; 47,000 tested, 1.1% active; purified USP10, Ub-rhodamine fluorescence, 60 min; AID 1645856
USP7 inh: inhibitors of human USP7 deubiquitinase; 47,000 tested, 0.3% active; purified USP7, Ub-rhodamine cleavage fluorescence; inhibition, % at 20 µM; Q93009
Target sequence (Q93009 whole entry, looked up): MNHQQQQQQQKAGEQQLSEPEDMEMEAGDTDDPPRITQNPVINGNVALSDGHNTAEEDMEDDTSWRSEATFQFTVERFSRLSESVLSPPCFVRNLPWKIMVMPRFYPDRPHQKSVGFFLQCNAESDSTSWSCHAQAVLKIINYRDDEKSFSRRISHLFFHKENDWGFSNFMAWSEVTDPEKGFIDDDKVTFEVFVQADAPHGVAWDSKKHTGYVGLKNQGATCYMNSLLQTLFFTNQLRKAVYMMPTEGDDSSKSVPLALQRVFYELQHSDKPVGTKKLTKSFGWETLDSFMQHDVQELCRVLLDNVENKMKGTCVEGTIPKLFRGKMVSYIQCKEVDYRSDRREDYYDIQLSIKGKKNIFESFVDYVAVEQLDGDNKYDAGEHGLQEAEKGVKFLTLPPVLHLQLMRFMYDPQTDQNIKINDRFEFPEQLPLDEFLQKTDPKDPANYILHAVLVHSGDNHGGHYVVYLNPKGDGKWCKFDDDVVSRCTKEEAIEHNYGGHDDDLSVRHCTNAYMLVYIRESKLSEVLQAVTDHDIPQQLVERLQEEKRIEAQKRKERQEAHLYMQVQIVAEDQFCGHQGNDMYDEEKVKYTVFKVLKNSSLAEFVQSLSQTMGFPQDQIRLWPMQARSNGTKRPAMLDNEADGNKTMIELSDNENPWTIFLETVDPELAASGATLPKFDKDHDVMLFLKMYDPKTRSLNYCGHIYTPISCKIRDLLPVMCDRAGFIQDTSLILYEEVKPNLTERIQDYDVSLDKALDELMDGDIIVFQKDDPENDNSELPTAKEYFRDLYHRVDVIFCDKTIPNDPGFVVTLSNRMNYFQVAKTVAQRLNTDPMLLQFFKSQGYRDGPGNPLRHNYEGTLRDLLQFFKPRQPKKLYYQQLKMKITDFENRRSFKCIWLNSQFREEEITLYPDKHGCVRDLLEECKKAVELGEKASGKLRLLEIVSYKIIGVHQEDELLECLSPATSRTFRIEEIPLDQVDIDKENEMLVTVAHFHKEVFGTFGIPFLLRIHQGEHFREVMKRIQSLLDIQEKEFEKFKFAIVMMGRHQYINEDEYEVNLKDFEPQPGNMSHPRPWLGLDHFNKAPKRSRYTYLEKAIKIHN
* marks the source's active call; other numbers are inactive results. No stated cut-off is given here; in the data, active means inhibition above about 30%; inactive means the rest.

For Cc1noc(-c2cc(=O)n(CC(=O)NCc3ccccc3F)c3ccccc23)n1 the results were UCHL1 inh 1, OTUD3 block 3, USP8 inh 26, USP17 block 58*, USP10 inh 24 and USP7 inh 6.
Screening Cc1ccc(C2c3c(-c4ccccc4O)n[nH]c3C(=O)N2Cc2ccco2)cc1 (configuration not stated) returned UCHL1 inh 11, OTUD3 block -3, USP8 inh 58*, USP17 block 44*, USP10 inh 29 and USP7 inh 16.
`CCc1ccc(CNC(=O)CN2C(=O)CSc3cccn3-c3ccccc32)cc1` gave UCHL1 inh 0, OTUD3 block 0, USP8 inh -24, USP17 block 4, USP10 inh 0 and USP7 inh 0.
For CCc1nccn1-c1cccc(C2CCN(C(=O)c3cn[nH]c3C)CC2)n1 the results were UCHL1 inh 0, OTUD3 block 0, USP8 inh -32, USP17 block -7, USP10 inh 0 and USP7 inh 0.
`CC(C)(C)c1ccc(Cn2nnc3c(=O)[nH]c(C4CCN(S(=O)(=O)c5ccc(S(=O)(=O)NC6CC6)cc5)CC4)nc32)cc1` gave UCHL1 inh 10, OTUD3 block 11, USP8 inh 33*, USP17 block 64*, USP10 inh 29 and USP7 inh 14.
Screening O=C1CC(C(=O)Nc2ccccc2F)n2c(nc3ccccc32)N1 (configuration not stated) returned UCHL1 inh 3, OTUD3 block 11, USP8 inh 39*, USP17 block 19, USP10 inh 20 and USP7 inh 13.
`CC(C)=CCc1c2c(c3occ(-c4ccc(O)c(O)c4)c(=O)c3c1O)C=CC(C)(C)O2` gave UCHL1 inh 15, OTUD3 block 81*, USP8 inh 26, USP17 block 86*, USP10 inh 63* and USP7 inh -12.
`O=C(Nc1nc2c(s1)CN(C(=O)/C=C/c1ccco1)CC2)C1CCCO1` (configuration not stated) gave UCHL1 inh -100, OTUD3 block -40, USP8 inh 41*, USP17 block -18, USP10 inh -8 and USP7 inh -153.
O=C(/C=C/c1cccs1)Nc1cc(C(F)(F)F)ccc1Cl was read as UCHL1 inh 3, OTUD3 block -5, USP8 inh 0, USP17 block 10, USP10 inh 12 and USP7 inh 7.
Screening O=C(Oc1coc(CSc2ncccn2)cc1=O)c1c(F)cccc1F returned UCHL1 inh 4, OTUD3 block 19, USP8 inh 46*, USP17 block 12, USP10 inh 6 and USP7 inh 0.
CCOC(=O)N1CCN(S(=O)(=O)c2ccc(C(=O)Nc3ccc(OCC)cc3)cc2)CC1 was read as UCHL1 inh 4, OTUD3 block 2, USP8 inh -3, USP17 block 3, USP10 inh -2 and USP7 inh 5.
For CCc1ccc(NC(=O)CCc2nc3cccnc3n2Cc2ccccc2)cc1 the results were UCHL1 inh 4, OTUD3 block 46*, USP8 inh 35*, USP17 block 71*, USP10 inh 11 and USP7 inh 6.
Screening Nc1cccnc1Sc1ccccn1 returned UCHL1 inh -27, OTUD3 block -92, USP8 inh 40*, USP17 block -26, USP10 inh -5 and USP7 inh -57.
COc1ccc(NC(=O)C(C)c2c(C)n[nH]c2C)cc1Cl (configuration not stated) was read as UCHL1 inh 1, OTUD3 block 4, USP8 inh 0, USP17 block 5, USP10 inh -2 and USP7 inh 3.
For O=C(NCc1cccnc1)c1cccc(-c2ccc(N3CCCC3)nc2)c1 the results were UCHL1 inh 0, OTUD3 block -3, USP8 inh 2, USP17 block -1, USP10 inh -2 and USP7 inh -11.
Screening O=C(CNC(=O)c1ccc2nc(-n3cccc3)sc2c1)NCc1ccccc1Cl returned UCHL1 inh 0, OTUD3 block -72, USP8 inh 46*, USP17 block -133, USP10 inh -6 and USP7 inh 9.
`Cc1ccc(F)cc1NC(=O)C1Cc2ccccc2CN1C(=O)c1ccco1` (configuration not stated) gave UCHL1 inh -7, OTUD3 block -12, USP8 inh 0, USP17 block 2, USP10 inh -8 and USP7 inh -10.
Screening N#Cc1c(-c2ccc(F)cc2)c2c([nH]c1=O)-c1ccccc1OC2 returned UCHL1 inh 1, OTUD3 block 0, USP8 inh 65*, USP17 block 13, USP10 inh 16 and USP7 inh -7.
Screening CCCOC(=O)c1cc(NC(=O)c2ccc(-c3ccccc3)cc2)ccc1N1CCOCC1 returned UCHL1 inh 8, OTUD3 block -3, USP8 inh 26, USP17 block 13, USP10 inh 21 and USP7 inh 6.
COc1ccc(-c2nnc(N3CCC(C(=O)N4CCCCC4)CC3)o2)cc1 was read as UCHL1 inh 0, OTUD3 block 1, USP8 inh 1, USP17 block 0, USP10 inh 2 and USP7 inh -1.
Screening CCOC(=O)C1CCN(C(=O)c2ccc3c(c2)NC(=O)C(CS(=O)(=O)Cc2ccccc2Cl)N3)CC1 (configuration not stated) returned UCHL1 inh -3, OTUD3 block -36, USP8 inh 49*, USP17 block 0, USP10 inh -12 and USP7 inh -14.
For CC(C)[C@H](NC(=O)c1ccc2nc(-n3cccc3)sc2c1)C(=O)NCc1ccco1 the results were UCHL1 inh -37, OTUD3 block -78, USP8 inh -5, USP17 block -113, USP10 inh -6 and USP7 inh -31.
CCc1nc(SCc2cccc(F)c2)c2oc3ccccc3c2n1 was read as UCHL1 inh 5, OTUD3 block 24, USP8 inh 3, USP17 block 53*, USP10 inh 6 and USP7 inh 5.
Cc1ccc(S(=O)(=O)N(Cc2cc3ccc(C)cc3[nH]c2=O)CC2CCCO2)cc1 (configuration not stated) was read as UCHL1 inh -9, OTUD3 block -15, USP8 inh 0, USP17 block -20, USP10 inh -10 and USP7 inh -10.
CCc1cc2c(cc(C(=O)OC)n2CC(=O)Nc2ccc(C)cc2Cl)s1 was read as UCHL1 inh 1, OTUD3 block 17, USP8 inh -4, USP17 block 53*, USP10 inh 6 and USP7 inh 3.
For Cc1cccc(C)c1NC(=O)C1CCN(S(C)(=O)=O)c2ccccc2O1 (configuration not stated) the results were UCHL1 inh 3, OTUD3 block 12, USP8 inh 23, USP17 block 7, USP10 inh -1 and USP7 inh 5.
